JMJD2E inh = JMJD2E (human) inhibition | JMJD2E catalytic domain, FDH-coupled NADH fluorescence (FDH is formaldehyde dehydrogenase) | Potency, µM (titrated, usually from 57.1 µM), actives largely listed as inhibitors | 1.6% of 230,000 active; active means well fitted inhibition curve with a large enough effect, not every such curve was filed as active; inconclusive means small, poorly fitted or top-dose-only effect, or another doubt; inactive means no such curve, though single readings can be large or run the other way; further: nearly all actives have a fitted effect of over 50% in size
Target sequence (B2RXH2 1-337 limits assumed): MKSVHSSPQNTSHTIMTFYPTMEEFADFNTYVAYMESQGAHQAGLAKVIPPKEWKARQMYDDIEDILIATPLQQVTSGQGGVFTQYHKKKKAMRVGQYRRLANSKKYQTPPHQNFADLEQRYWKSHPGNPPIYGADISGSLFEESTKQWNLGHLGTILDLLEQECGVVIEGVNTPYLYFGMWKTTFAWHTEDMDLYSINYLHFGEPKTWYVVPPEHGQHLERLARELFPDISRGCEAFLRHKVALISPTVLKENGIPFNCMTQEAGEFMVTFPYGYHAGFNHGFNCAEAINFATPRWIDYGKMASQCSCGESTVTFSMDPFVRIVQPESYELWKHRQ
Sfp PPTase inh = inhibitors of Bacillus subtilis Sfp phosphopantetheinyl transferase; Q9F4F7; Biochemical Sfp PPTase activity, qHTS; Potency, µM, hits mostly inhibitors; 3.5% of 310,000 active;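 further: the enzyme is Sfp with the accession as filed and its product quenches rhodamine fluorescence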
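Buffer: 50 mM Hepes-Na pH 7.6, 10 mM MgCl2, 0.01% Nonidet P-40, 0.01% BSA. Enzyme 15 nM, pre-exposed to compound 15 min; substrates then added and fluorescence change tracked over 30 min.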
FBPA coupling cs = counter-screen for Giardia aldolase inhibitors: coupling enzyme system; coupling enzyme system counterscreen, AmpLite Red fluorescence; 0.67% of 290,000 active; activity change, negative = inhibition, % at 58.2 µM, hits read low; in the data active means activity change below about -30%
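Fluorescence at 525 nm excitation and 598 nm emission measured inhibition of the coupled detection system without aldolase. Compounds (at 57.5 uM final) were preincubated 10 min at room temperature with coupling enzyme reagent before a 20 min substrate/AmpLite Red step.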
GoLoco inh red = inhibitors of human Gai1-RGS12 GoLoco interaction (red fluorophore) | Gai1:RGS12 GoLoco peptide FP, rhodamine, 10 min | Potency, µM (titrated, usually from 61.6 µM), hits mostly inhibitors | 0.44% of 230,000 active; active means well fitted inhibition curve with a large enough effect, not every such curve was filed as active; inactive means no such curve, though single readings can be large or run the other way; further: nearly all actives have a fitted effect of over 30% in size
ALDH1A1 inh = inhibitors of human aldehyde dehydrogenase 1A1; Purified ALDH1A1, NADH fluorescence, propionaldehyde substrate; Potency, µM (highest dose often 75.3 µM), usual class: inhibitors; 7.3% of 220,000 active; active means well fitted inhibition curve with a large enough effect, not every such curve was filed as active; inconclusive means small, poorly fitted or top-dose-only effect, or another doubt; inactive means no such curve, though single readings can be large or run the other way
NPSR antag = antagonists of human neuropeptide S receptor cAMP signaling; Q6W5P4; Potency, µM (series often up to 38.3 µM), actives largely listed as inhibitors; CHO-NPSR cells, cAMP TR-FRET, antagonist mode; 1% of 220,000 active; further: nearly all actives have a fitted effect of over 50% in size
Target sequence (Q6W5P4 whole entry, looked up): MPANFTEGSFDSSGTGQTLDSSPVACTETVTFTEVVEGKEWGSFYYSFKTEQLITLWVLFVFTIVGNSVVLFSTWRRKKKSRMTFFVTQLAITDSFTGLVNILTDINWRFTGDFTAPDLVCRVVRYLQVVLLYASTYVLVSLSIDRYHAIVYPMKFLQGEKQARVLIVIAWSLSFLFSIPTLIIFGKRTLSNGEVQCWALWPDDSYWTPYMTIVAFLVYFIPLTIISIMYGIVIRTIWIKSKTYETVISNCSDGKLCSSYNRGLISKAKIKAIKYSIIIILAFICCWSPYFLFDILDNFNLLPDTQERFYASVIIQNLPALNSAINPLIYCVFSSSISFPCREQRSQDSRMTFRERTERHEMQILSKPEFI
Each line names hits and unclear results; the compound was inactive in the other large screens; ! = not active in a repeat. Most compounds without a hit are left out; they make up all but 8.5% or so of the library. Unless noted, the call rests on the fitted dose curve; in most records, active means well fitted curve in the direction sought with a large enough effect; inconclusive means small, poorly fitted or top-dose-only effect, or another doubt; inactive means no such curve, though single readings can be large; an effect the other way counts as inactive or inconclusive.

O=C(CSc1nnc(NC2CCCCC2)s1)Nc1ccc(N2CCOCC2)cc1	ALDH1A1 inh inconclusive
Cc1ccc(-c2csc(NC(=O)c3cccc(S(=O)(=O)N4CCN(C)CC4)c3)n2)cc1	ALDH1A1 inh 2.5µM
COC(=O)c1ccc(-n2nnnc2SC)cc1	Sfp PPTase inh inconclusive, ALDH1A1 inh 28µM
N#Cc1cn(-c2ccccc2)nc1-c1ccco1	ALDH1A1 inh 28µM, NPSR antag inconclusive
COc1ccc(CNC(=O)c2n[nH]c3ccccc23)cc1OC	none
Cc1ccccc1-n1c(C)cc(/C=N/NC(=O)c2ccncc2)c1C	ALDH1A1 inh 31.6µM, NPSR antag inconclusive
O=C(CSc1nnc(NC(=O)c2ccccc2F)s1)NCC1CCCO1 (configuration not stated)	Sfp PPTase inh 50µM (no result: JMJD2E inh, FBPA coupling cs, GoLoco inh red, ALDH1A1 inh, NPSR antag)
CN1CCN(c2nc(-c3ccc(N(C)C)cc3)nc3ccccc23)CC1	JMJD2E inh inconclusive, Sfp PPTase inh 50µM, ALDH1A1 inh inconclusive (no result: NPSR antag)
Oc1ccc(Nc2nc(-c3cccnc3)cs2)cc1	none (no result: JMJD2E inh, GoLoco inh red, ALDH1A1 inh, NPSR antag)
O=C(Nc1ccccc1)C1=C[C@@H](C2CC2)C[C@@H](OCCCCO)O1	ALDH1A1 inh inconclusive
CCCc1ccc(O)c(N=Cc2cc(Br)cc(OCC)c2O)c1	JMJD2E inh 15.8µM
N#Cc1ccccc1CN1C(=O)S/C(=C/c2cccn2-c2ccc(C(=O)O)cc2)C1=O	ALDH1A1 inh 0.5µM
O=C(NN=C1CCC(c2ccccc2)CC1)c1cc2c(s1)CCCC2 (configuration not stated)	ALDH1A1 inh 7.9µM
CC1(C(=O)O)COC(c2ccc([N+](=O)[O-])cc2)OC1 (configuration not stated)	none
COC(=O)c1c(NC(=O)/C=C/C(=O)O)sc(C)c1-c1ccc(C(C)C)cc1	ALDH1A1 inh 7.9µM, NPSR antag 13µM
CCN1C(=O)c2ccc(C(=O)Nc3cccc(C(=O)O)c3)cc2C1=O	none (no result: JMJD2E inh, GoLoco inh red, ALDH1A1 inh, NPSR antag)
Cc1[nH]c(-c2ccco2)nc1C(=O)O	Sfp PPTase inh 79µM
COc1ccc2ccccc2c1C(=O)/C=C\c1ccoc1	JMJD2E inh 25µM, Sfp PPTase inh 7.9µM, ALDH1A1 inh 20µM
COc1ccc(-n2c(-c3ccc(C)cc3)n[nH]c2=S)cc1	Sfp PPTase inh 89.1µM
CCN(CC)CCN(Cc1cc2cc3c(cc2[nH]c1=O)OCO3)C(=S)NC	none (no result: JMJD2E inh, GoLoco inh red, ALDH1A1 inh, NPSR antag)
COc1ccc(-c2ccc(C3C4C=CCC(C)C4C(=O)N3Cc3ccccc3)c(F)c2)cc1C (configuration not stated)	none (no result: JMJD2E inh, GoLoco inh red, ALDH1A1 inh, NPSR antag)
NC(=O)NC(=O)CC1S/C(=N/N=C2\CSC(=O)N2)NC1=O (configuration not stated)	Sfp PPTase inh 11µM
COC(=O)c1ccc(C2Nc3cccc4cccc(c34)N2)cc1	JMJD2E inh 8.9µM, Sfp PPTase inh inconclusive
COCCn1c(SCC(=O)N2CCC(C)CC2)nc2ccccc2c1=O	ALDH1A1 inh 11.2µM
CN(C)C(=O)CCSc1nnc(-c2ccco2)o1	none
O=C(Nc1cc(Cl)cc(Cl)c1)C(NCC1CCCO1)c1ccccc1 (configuration not stated)	ALDH1A1 inh 4.5µM (no result: GoLoco inh red)
O=C(NCc1ccco1)c1cc2ccc(O)cc2oc1=O	JMJD2E inh inconclusive, Sfp PPTase inh 28.2µM, ALDH1A1 inh inconclusive
Cc1cnc(CNc2ncncc2-c2ccc3c(c2)OCO3)cn1	none (no result: JMJD2E inh, NPSR antag)
C=C(C(C)=O)C(O)c1cccc(Br)c1 (configuration not stated)	none (no result: NPSR antag)
COc1ccc(N=C2SC(CC(=O)Nc3ccccc3)C(=O)N2CCc2ccccn2)cc1 (configuration not stated)	none
CC1CCC2C(=O)OC(COc3ccc(C(C)(C)C)cc3)CN2C1c1ccc(Br)cc1 (configuration not stated)	none (no result: JMJD2E inh, GoLoco inh red, NPSR antag)
CCN(CC)CCN(C(=O)c1cc2ccccc2cc1OC)c1nc2ccc(F)cc2s1	none (no result: JMJD2E inh, GoLoco inh red, ALDH1A1 inh, NPSR antag)
CN(C)S(=O)(=O)c1cccc(C(=O)OCC(=O)c2ccc3c(c2)NC(=O)CO3)c1	ALDH1A1 inh 22.4µM
CSC1=NC(=O)/C(=C\c2cccc3ccccc23)S1	ALDH1A1 inh inconclusive
Cc1ccc(NC(=S)Nc2ccccn2)cc1C	NPSR antag inconclusive (no result: ALDH1A1 inh)
O=C1CC(=O)N(Cc2ccco2)C(=S)N1	JMJD2E inh inconclusive, Sfp PPTase inh 22.4µM
CCOC(=O)CSc1nnc(SCCN2C(=O)c3ccccc3C2=O)s1	ALDH1A1 inh 28µM
COC(=O)CCCC(=O)NC(C)c1cnn(-c2ccccc2C)c1C (configuration not stated)	none
CCCCCn1c(CN2CCN(c3cc(Cl)ccc3C)CC2)nc2c1c(=O)[nH]c(=O)n2C	ALDH1A1 inh 14.1µM, NPSR antag inconclusive
O=C(NCCCO)C(=O)Nc1cc2c3c(c1)CCC(=O)N3CCC2	none (no result: JMJD2E inh, GoLoco inh red, ALDH1A1 inh, NPSR antag)
O=C(CSc1nnnn1-c1cccc2c1CCCC2)N1CCOCC1	ALDH1A1 inh 7.94µM
CCOCC(=O)N1CCN(c2ccc(F)cc2)CC1	ALDH1A1 inh 2.2µM
O=C1CCCC/C1=C/Nc1ccc(S(=O)(=O)Nc2ncccn2)cc1	Sfp PPTase inh inconclusive, ALDH1A1 inh 22µM
Oc1cc(-c2ccccc2)c2ccccc2c1	JMJD2E inh inconclusive, FBPA coupling cs -60, ALDH1A1 inh inconclusive
O=C1CCC2S/C(=C/Nc3ccc(C(F)(F)F)cc3)C(=O)N12 (configuration not stated)	Sfp PPTase inh 22µM, ALDH1A1 inh 13µM
CSC1=N/C(=C\c2ccccc2F)C(=O)S1	Sfp PPTase inh 56µM (no result: GoLoco inh red)
CN1CCC(=NNC(=O)CSc2ccc(Cl)cc2)CC1	ALDH1A1 inh inconclusive
O=[N+]([O-])c1c(Nc2ccccn2)cc(Cl)c2nonc12	JMJD2E inh 1µM, Sfp PPTase inh 7.9µM, FBPA coupling cs -57, NPSR antag 10µM (no result: ALDH1A1 inh)
O=C(O)c1cc(-c2ccc(/C=C3\NC(=O)N(c4ccccc4)C3=O)o2)ccc1Cl	JMJD2E inh inconclusive, Sfp PPTase inh 79µM (no result: ALDH1A1 inh)
COc1ccc2cc(C(=O)NCc3ccco3)c(=O)oc2c1	JMJD2E inh inconclusive, ALDH1A1 inh inconclusive
O=C(CSc1ncnc2c1cnn2Cc1ccccc1)Nc1ccc2c(c1)OCCO2	ALDH1A1 inh 13µM
CCOC(=O)c1ccc(N2CCN(C(=O)c3ccccc3)CC2)c(NC(=O)c2ccco2)c1	none (no result: JMJD2E inh, GoLoco inh red, ALDH1A1 inh, NPSR antag)
Cn1c(=O)oc2cc(S(=O)(=O)Nc3ccc(F)cc3)ccc21	none (no result: JMJD2E inh, GoLoco inh red, ALDH1A1 inh, NPSR antag)
CC1=C(/C=C\C(=O)O)C(C)(C)CCC1	none (no result: JMJD2E inh, Sfp PPTase inh, FBPA coupling cs, NPSR antag)
CCOC(=S)SCC(=O)Nc1ncc(C)s1	Sfp PPTase inh 15.8µM, ALDH1A1 inh inconclusive
O=C(Nc1ccc2c(c1)CCC2)C1CCN(c2c3c(nc4ncnn24)CCC3)CC1	ALDH1A1 inh 16µM
Cc1nc2ncccn2c1-c1csc(Nc2ccc(N(C)C)cc2)n1	Sfp PPTase inh inconclusive, ALDH1A1 inh inconclusive
CCOC(=O)/C=C/C(=O)OCC(=O)Nc1ccc([N+](=O)[O-])cc1	Sfp PPTase inh inconclusive (no result: ALDH1A1 inh)
Cc1onc(-c2c(Cl)cccc2Cl)c1C(=O)c1ccc(F)cc1	none (no result: ALDH1A1 inh)
